For 16 molecules, outcome results are on record in PubChem BioAssay AID504585 (National Center for Advancing Translational Sciences (NCATS), 2011).

Results filed as inconclusive are left out. Active and inactive are the calls of the source.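 The calls were made as follows: active = NMR saturation transfer binding signal to menin that a known MLL-derived binding peptide displaces; inconclusive = NMR binding signal present but the peptide does not displace it; inactive = no NMR binding signal.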

Menin (Homo sapiens), sequence (O00255 whole entry, looked up, the tested form may be a part): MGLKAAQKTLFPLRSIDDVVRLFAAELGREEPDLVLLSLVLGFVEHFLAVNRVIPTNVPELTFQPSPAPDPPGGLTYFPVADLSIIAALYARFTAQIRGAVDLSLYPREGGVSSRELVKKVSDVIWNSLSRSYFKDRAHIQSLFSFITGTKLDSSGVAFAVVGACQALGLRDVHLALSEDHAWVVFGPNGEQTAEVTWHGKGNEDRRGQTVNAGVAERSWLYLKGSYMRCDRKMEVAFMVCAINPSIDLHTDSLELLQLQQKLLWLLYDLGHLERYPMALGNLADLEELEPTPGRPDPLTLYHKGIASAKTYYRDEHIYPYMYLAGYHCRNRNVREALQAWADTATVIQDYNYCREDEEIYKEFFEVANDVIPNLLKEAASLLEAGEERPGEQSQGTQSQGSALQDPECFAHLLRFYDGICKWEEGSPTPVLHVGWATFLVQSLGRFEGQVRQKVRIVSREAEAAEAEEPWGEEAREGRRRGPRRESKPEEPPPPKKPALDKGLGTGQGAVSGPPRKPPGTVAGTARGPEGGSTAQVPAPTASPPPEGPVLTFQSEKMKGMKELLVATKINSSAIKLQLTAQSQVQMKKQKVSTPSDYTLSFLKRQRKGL

This test deals with Menin (Homo sapiens) (UniProt O00255). Nature of the test: Confirmation of Inhibitors Targeting the Menin-MLL Interaction in MLL Related Leukemias: Binding Confirmation with NMR Saturation Transfer Difference. The following applies: recombinant menin. An excerpt:
qHTS Assay for Inhibitors Targeting the Menin-MLL Interaction in MLL Related Leukemias NIH Chemical Genomics Center [NCGC] NIH Molecular Libraries Probe Centers Network [MLPCN] MLPCN Grant: MH084875-01A1 Assay Submitter (PI): Jolanta Grembecka, Tomasz Cierpicki, University of Virginia Translocations of the MLL (Mixed Lineage Leukemia) gene are frequently found in human leukemias affecting both children and adults. Fusion of MLL to one of more than 60 genes results in generation of oncogenic proteins upregulating Hox genes, which are vital to blood cell development. Patients harboring fusion of the MLL gene suffer from aggressive leukemias and respond poorly to available therapies. All of the oncogenic fusion proteins have a preserved N-terminal fragment of MLL that has been identified to interact with menin. It has been recently discovered that association with menin is critical to the leukemogenic activity of the MLL fusion oncoproteins. Selective targeting of the menin-MLL interaction could provide an attractive therapeutic approach to develop novel drugs for MLL-related leukemias. Small molecules blocking the menin-MLL interaction should reverse the oncogenic potential of MLL fusion proteins. We have developed and optimized a fluorescence polarization-based assay for the identification of Menin-MLL inhibitors. The assay was run employing two different MLL-derived peptides. The present assay uses a 12 amino acid peptide labeled with fluorescein at its N-terminus. This peptide consists of the menin high affinity binding motif from MLL and is potently bound by menin. Another peptide with a mutated sequence, labeled with Texas Red, was used in parallel as a less stringent screen for inhibitors. The present assay uses an orthogonal technique to identify those compounds specifically interacting with the target protein.
NMR samples for the saturation transfer difference (STD) experiments contained 2.5uM menin solution in 50 mM phosphate buffer, 50 mM NaCl, 1mM DTT, pH= 7.5, with 5% of D2O, final volume 150 uL. The compounds were added as stock solutions in DMSO to final 100 uM concentration and 5% DMSO. All NMR experiments were recorded using 600 MHz Bruker Avance III spectrometer at 25C. Samples for the competition STD experiments contained additional MBM1 peptide at final concentration of 25 uM and the measurements were carried out is the same way as described above for STD experiments.
As to `O=C(CS)Nc1ccc2ccccc2c1`, the outcome was “inactive; false”.

As for `CC(=O)NC1C(=O)N(CCN2CCOCC2)c2ccc(Cl)cc21` (stereo unspecified), the outcome was “inactive; false”.

`COc1ccccc1C(=O)Nc1ccnn1C1CCN(CC2CC=CCC2)CC1` (stereo unspecified): the outcome is “active; true”.

Consider `CN(C)c1ccc(C2CC(=O)C=C(Nc3ccccc3N)C2)cc1` (stereo unspecified), for which the outcome is “inactive; false”.

In the case of `CC(=O)NC1C(=O)N(CCN2CCOCC2)c2ccc(C)cc21` (stereo unspecified), the outcome is “inactive; false”.

As to `O=C(C[N+]12CC[N+](CC(=O)c3ccc(F)cc3)(CC1)CC2)c1ccc(F)cc1`, the outcome is “active; true”.

On to `C[C@H](NC(=O)c1cc2c(cn1)[nH]c1ccccc12)C(=O)O`, for which the outcome is “inactive; false”.

Consider `CCN(CC)Cc1cc2[nH]c3c4ccc(Cl)cc4ncc3c2cc1OC`, for which the outcome was “inactive; false”.

On to `CCOc1cc(CNCCc2ccc(S(N)(=O)=O)cc2)ccc1OCc1ccccc1`, for which the outcome is “active; true”.

Turning to `CCc1ccc2c(c1)C(NC(C)=O)C(=O)N2CCN1CCOCC1` (stereo unspecified), the outcome is “inactive; false”.

Turning to `CCOc1ccc2c(c1)C(NC(C)=O)C(=O)N2CCN1CCOCC1` (stereo unspecified), the outcome was “inactive; false”.

Turning to `CCCC(c1nnnn1Cc1cccs1)N1CCN(C2CCCC2)CC1` (stereo unspecified), the outcome was “active; true”.

For `Cc1sc2ncnc(NC3CCN(Cc4ccccc4)CC3)c2c1C`, the outcome was “active; true”.

Take `CCC(c1nnnn1Cc1ccc(F)cc1)N1CCN(C2CCCCC2)CC1` (stereo unspecified): the outcome is “active; true”.

As to `CCOC(=O)c1cnc2ccc(OCC)cc2c1N1CCN(C)CC1`, the outcome is “active; true”.

With `N#Cc1ccc(OCC(O)CN2CCN(C(c3ccccc3)c3ccccc3)CC2)cc1` (stereo unspecified), the outcome was “active; true”.
